We go through 6 compounds from PubChem BioAssay AID651551 (Sanford-Burnham Center for Chemical Genomics, 2012).

The target of this test is PEG-3 (UniProt Q6IN02). The test can be described thus: GAPDH versus PEG-3 reporter suppression – cell-based, luminescence, counter-screen for PEG-3 promoter inhibitor project, SAR follow-up (AID 651551). The following applies: HeLa PEG-Prom / GAPDH luciferase reporter, 6 or 24 h, run 3, 6 h; at 99 µM (top of the series).
Take `Cc1nc(NC(=O)c2ccccc2)sc1-c1csc(Nc2ccccc2Cl)n1`: the inhibition % (higher = more inhibition) amounted to 19.9%.
The same measure for `Cc1cc(NC(=O)c2ccccc2C)n(-c2nc3ccccc3[nH]2)n1`: 53.8%.
For `O=C(Nc1nc(-c2ccccc2)cs1)c1nn(-c2ccccc2)c(=O)c2ccccc12`, the inhibition % (higher = more inhibition) was 11.7%.
For `Cc1nc(NC(=O)c2ccccc2)sc1-c1csc(Nc2cccc(Cl)c2C)n1`, the inhibition % (higher = more inhibition) was found to be 49.3%.
Turning to `COc1ccc(-n2nc(C(=O)NCC(=O)Nc3cccc(OC)c3)c3ccccc3c2=O)cc1`, the inhibition % (higher = more inhibition) is -17.6%.
Regarding `COc1ccccc1Nc1nc(-c2sc(NC(=O)c3ccco3)nc2C)cs1`, the inhibition % (higher = more inhibition) was 15.2%.
